The structures appear in SMILES notation. Results filed as inconclusive are left out. The source made the active and inactive calls. Rule for the calls, unless noted: active = hit-call score of the fitted dose curve at least 0.9, where 1 is the maximum; inconclusive = response in the unintended direction; inactive = score below 0.9.

Assay [1] is described as follows: TOX21_p53_BLA_p2_viability: Viability Assessment in the Tox21 HCT-116 p53 Agonism Beta-lactamase Assay, Phase 2 (AID 2283591).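 Note: compound exposure lasted 16 h at 37 °C; actives lower the ATP signal meaning cytotoxicity.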 The procedure, abridged:
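HCT-116 p53-bla cells (4000/well) rested 5 h at 37C, then received compounds in DMSO (217-fold dilution) for 16 h at 37C, 5% CO2. After the CCF4 read, CellTiter-Glo was added; ATP luminescence was read after 30 min at room temperature.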

The target in assay [2] is Cellular tumor antigen p53 (Homo sapiens) (UniProt P04637). The experiment in a line: TOX21_p53_BLA_p5_ratio: Tox21 HCT-116 p53 Agonism Beta-lactamase Assay, Ratio, Phase 5 (AID 2283599). The procedure, abridged:
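HCT-116 cells carrying a p53-inducible beta-lactamase reporter were seeded at 4000 cells/well and dosed after 5 h with compound in DMSO (217-fold dilution). After 16 h at 37C, CCF4-AM substrate was added for 2 h, and the 460/530 nm emission ratio was scored as gain-of-signal versus DMSO.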

A short description of assay [3]: TOX21_p53_BLA_p4_viability: Viability Assessment in the Tox21 HCT-116 p53 Agonism Beta-lactamase Assay, Phase 4 (AID 2283597).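 Note: hits lower the luminescence signal meaning cytotoxicity.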 The procedure, abridged:
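Viability is taken as cellular ATP: after 16 h compound exposure of HCT116 cells and a 2 h room-temperature CCF4-AM substrate step, CellTiter-Glo reagent is added and luminescence is measured 30 min later.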

Assay [4] concerns the target Cellular tumor antigen p53 (Homo sapiens) (UniProt P04637). Description: TOX21_p53_BLA_p4_ratio: Tox21 HCT-116 p53 Agonism Beta-lactamase Assay, Ratio, Phase 4 (AID 2283601). A digest of the protocol:
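HCT116 cells carrying an inducible beta-lactamase reporter were plated at 4000 cells/well, rested 5 h, then exposed to compounds in DMSO (217-fold dilution) for 16 h at 37C. CCF4-AM substrate was loaded 2 h at room temperature; 460/530 nm emission ratio scored gain-of-signal versus DMSO.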

A short description of assay [5]: TOX21_p53_BLA_p5_viability: Viability Assessment in the Tox21 HCT-116 p53 Agonism Beta-lactamase Assay, Phase 5 (AID 2283600). The procedure, abridged:
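Viability is taken from cellular ATP content, measured by luciferase luminescence in the same wells after the beta-lactamase ratio read. Cells are seeded at 4000 per well and exposed to DMSO-dissolved compounds, diluted 217-fold, for 16 h.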

Assay [6] in a line: CCTE_Harrill_HTTr_Viability_MCF7: CCTE's 6-hour Cell Viability Assessment for the High-Throughput Transcriptomics (HTTr) Platform, in MCF-7 cells cultured in DMEM + 10% fetal bovine serum, Harrill Lab (AID 2284010; active = hit-call score of the fitted dose curve at least 0.9, where 1 is the maximum; inactive = score below 0.9). The procedure, abridged:
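Propidium iodide exclusion, imaged by high-content analysis, gauged viability after a six-hour exposure across eight concentrations. Cells were MCF-7 grown in DMEM with 10% fetal bovine serum; fits run in both directions against DMSO.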

The nature of assay [7]: CCTE_Harrill_HTTr_Apoptosis_MCF7: CCTE's 6-hour Apoptosis Assessment for the High-Throughput Transcriptomics (HTTr) Platform, in MCF-7 cells cultured in DMEM + 10% fetal bovine serum, Harrill Lab (AID 2284011; active = hit-call score of the fitted dose curve at least 0.9, where 1 is the maximum; inactive = score below 0.9). A digest of the protocol:
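Cells are dosed with test chemicals at eight concentrations and imaged 6 hours later for caspase-3/7 activity using a green fluorogenic detection reagent. Activity is fitted in both directions against DMSO controls.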

Assay [8] in a line: CCTE_Harrill_HTTr_CellCount_MCF7: CCTE's Cell Proliferation Assessment for the High-Throughput Transcriptomics (HTTr) Platform, Harrill Lab (AID 2284012).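 Note: cells exposed to compound for six hours; intended direction is loss of nuclei count meaning fewer cells.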 The procedure, abridged: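 Cell count from high-content imaging of Hoechst-labeled nuclei serves as viability/growth readout. Chemicals were applied to MCF-7 cells in eight concentrations for six hours, with fitting in both directions relative to DMSO.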

Cellular tumor antigen p53 (Homo sapiens), sequence (P04637 whole entry, looked up): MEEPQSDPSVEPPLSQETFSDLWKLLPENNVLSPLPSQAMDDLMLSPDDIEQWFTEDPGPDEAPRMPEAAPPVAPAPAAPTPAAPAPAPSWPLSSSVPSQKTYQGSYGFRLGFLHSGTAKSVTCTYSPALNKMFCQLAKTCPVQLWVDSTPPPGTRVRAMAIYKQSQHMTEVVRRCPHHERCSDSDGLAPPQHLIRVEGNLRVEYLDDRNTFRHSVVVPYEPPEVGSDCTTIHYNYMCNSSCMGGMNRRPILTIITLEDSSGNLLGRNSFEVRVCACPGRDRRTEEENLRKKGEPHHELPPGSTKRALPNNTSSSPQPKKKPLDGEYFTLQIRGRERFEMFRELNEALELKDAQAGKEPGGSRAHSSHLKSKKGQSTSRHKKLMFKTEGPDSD

Regarding `NS(=O)(=O)c1cc2c(cc1Cl)NC(CSCc1ccccc1)=NS2(=O)=O`, the result in assay [1] and in assay [2] was inactive.

Regarding `CS(=O)(=O)c1ccc([C@@H](O)[C@@H](CF)NC(=O)C(Cl)Cl)cc1`, the compound was classed as inactive in assay [1] and in assay [2].

As for `Cc1cc(C(=O)NCCc2ccc(S(=O)(=O)NC(=O)NN3CCCCCC3)cc2)no1`, the compound was called inactive in assay [1], in assay [3] and in assay [4].

`Cn1ccc2cc3c(cc21)CCN3C(=O)Nc1cccnc1`: the result in assay [1], in assay [3], in assay [2] and in assay [4] was inactive.

With `NC(=S)Nc1cccc2ccccc12`, the outcome in assay [1], in assay [3], in assay [2] and in assay [4] was inactive.

Regarding `O=[N+]([O-])c1ccc2[nH]ncc2c1`, the call in assay [1], in assay [3], in assay [2] and in assay [4] was inactive.

With `CN1C(CCl)Nc2cc(Cl)c(S(N)(=O)=O)cc2S1(=O)=O` (configuration not stated), the outcome in assay [1], in assay [3], in assay [2] and in assay [4] was inactive.

As for `CC(=O)N(CC(C)C(=O)O)c1c(I)cc(I)c(N)c1I` (configuration not stated), the compound was called inactive in assay [1], in assay [3], in assay [2] and in assay [4].

Regarding `O=C(O)c1ccc(CO)o1`, the call in assay [1], in assay [3], in assay [5] and in assay [4] was inactive.

As for `CC1(C)[C@@H](OC(=O)CCC(=O)O)CC[C@]2(C)[C@H]3C(=O)C=C4[C@@H]5C[C@@](C)(C(=O)O)CC[C@]5(C)CC[C@@]4(C)[C@]3(C)CC[C@@H]12`, the call in assay [1], in assay [2] and in assay [5] was inactive.

For `C[C@]12CCC(=O)C=C1CC[C@@H]1[C@@H]2[C@@H](O)C[C@@]2(C)[C@H]1CC[C@]2(O)C(=O)COC(=O)CCC(=O)O`, the compound was classed as inactive in assay [1], in assay [3], in assay [5] and in assay [4].

For `Nc1ccc2c3c(cccc13)-c1ccccc1-2`, the call in assay [1], in assay [3] and in assay [5] was inactive.

For `CSc1ccc(C(=O)c2[nH]c(=O)[nH]c2C)cc1`, the compound was called inactive in assay [1], in assay [2], in assay [5] and in assay [4].

`O=C1NC2CCCCN2C12CCN(CCCN1c3ccccc3CCc3ccc(Cl)cc31)CC2` (configuration not stated): the AC50 – broadly, the concentration giving half of the maximal activity seen – in assay [1] was 37.5 µM (active); in assay [3], 43 µM (active). The outcome in assay [4] was inactive.

For `Cc1ccc(C(C)NC(=O)[C@@H](NC(=O)OC(C)C)C(C)C)cc1` (some centres not stated), the outcome in assay [1], in assay [3], in assay [2], in assay [5], in assay [4] and in assay [6] was inactive. The result in assay [7] and in assay [8] was inactive.

For the compound `O=C1C=CCCC1`, the compound was called inactive in assay [1], in assay [2] and in assay [5].

For `CC(=O)CC(c1ccc([N+](=O)[O-])cc1)c1c(O)c2ccccc2oc1=O` (configuration not stated), the outcome in assay [1], in assay [3], in assay [2] and in assay [4] was inactive.

Consider `CC(=O)Nc1cccc(C)c1`, for which the outcome in assay [1], in assay [3], in assay [5] and in assay [4] was inactive.

For the compound `NC(=O)c1ccncc1`, the result in assay [1], in assay [3], in assay [2] and in assay [4] was inactive.

In the case of `CNS(=O)(=O)CCc1ccc2[nH]cc(C3CCN(C)CC3)c2c1`, the result in assay [1], in assay [3], in assay [5] and in assay [4] was inactive.

As for `CCOC(=O)NCCC[Si](OCC)(OCC)OCC`, the compound was classed as inactive in assay [1], in assay [3] and in assay [5].

Consider `CNCCCN1c2ccccc2CCc2ccccc21`, for which the result in assay [1], in assay [3] and in assay [4] was inactive.

On to `CCC(O)C(C)(C)C` (configuration not stated), for which the outcome in assay [1], in assay [2], in assay [5] and in assay [4] was inactive.

Regarding `O=C1c2ccccc2CN2C(=O)c3ccccc3CN12`, the outcome in assay [1], in assay [3], in assay [2] and in assay [4] was inactive.

Regarding `CN1C(C)(C)CCCC1(C)C`, the compound was classed as inactive in assay [1], in assay [2] and in assay [5].

As for `CC(=O)N=c1sc(S(N)(=O)=O)nn1C`, the call in assay [1], in assay [3], in assay [2], in assay [5] and in assay [4] was inactive.

Take `CCC(C)(C)C(=O)O`: the outcome in assay [1], in assay [3], in assay [5] and in assay [4] was inactive.

For `CC(C)(C)C(=O)Oc1ccc(S(=O)(=O)Nc2ccccc2C(=O)NCC(=O)O)cc1`, the compound was called inactive in assay [1], in assay [3], in assay [5] and in assay [4].

With `Nc1c(NC/C=C\COc2cc(CN3CCCCC3)ccn2)c(=O)c1=O`, the call in assay [1] and in assay [2] was inactive.

(Values after PubChem BioAssay (EPA / NIEHS).)
